Hits are enriched below; roughly 4.8% of the tested compounds scored in any of these assays.
SMARCA2 activ = increases SMARCA2 function in MMTV reporter cells; MG213 cells, MMTV-luciferase reporter, dexamethasone, overnight; activation, % at 9.1 µM; 1% of 370,000 active; in the data active = activation above about 7.8%
DAX1 inh-1 = inhibitors of DAX1 repression of SF-1 activated StAR promoter; HEK293T StAR-luciferase reporter, SF-1/DAX-1 repression relief; inhibition, % at 6.8 µM; 1.1% of 370,000 active;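 active = inhibition above the mean over all tested compounds plus 3 SD, cut at about 3.6% in these data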;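 also: higher inhibition means more luminescence from relief of DAX-1 repression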
hgDAF12 agonist = agonists of H. glycines DAF-12 nuclear receptor. HEK293 GAL4-hgDAF12 UAS-luciferase reporter, agonist luminescence; normalized to butyrate control. activation, % at 6.8 µM. 1.8% of 370,000 active. AID 687014;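 active = activation above a cutoff set at the mean of all screened compounds plus 3 SD, cut at about 10% in these data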
hcDAF12 agonist = activators of H. contortus DAF-12 nuclear receptor | HEK293 hcDAF-12 lit1-tk-luc reporter, luminescence; 0% DMSO, 100% Δ7-dafachronic acid | activation, % at 6.8 µM | 1.4% of 370,000 active | AID 652067;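 active = activation above the mean of all tested compounds plus 3 SD, cut at about 5.5% in these data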
DAX1 inh-2 = NR0B1 (DAX1) inhibition; inhibition, % at 6.75 µM; HEK293 Gal4-DAX1 luciferase reporter, luminescence; P51843; 0.99% of 340,000 active;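 active = inhibition above the mean over all tested compounds plus 3 SD, cut at about 4.2% in these data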;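 also: inhibition shows as a rise in luminescence from relieved DAX1 repression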
Target sequence (P51843 207-470 limits assumed): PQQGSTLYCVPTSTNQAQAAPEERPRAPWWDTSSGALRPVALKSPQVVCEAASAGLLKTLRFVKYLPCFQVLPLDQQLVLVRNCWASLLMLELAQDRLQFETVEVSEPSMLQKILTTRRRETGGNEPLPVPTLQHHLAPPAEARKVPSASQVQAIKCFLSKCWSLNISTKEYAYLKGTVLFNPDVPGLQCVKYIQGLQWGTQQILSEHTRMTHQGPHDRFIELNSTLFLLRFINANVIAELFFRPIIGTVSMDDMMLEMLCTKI
ssDAF12 agonist = activators of S. stercoralis DAF-12 nuclear receptor; HEK293 ssDAF-12/GRIP1 lit1-tk-luc reporter, luminescence; % of 3 µM dafachronic acid response; activation, % at 6.8 µM; 1% of 370,000 active; AID 652126;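 active = activation above the mean over all tested compounds plus 3 SD, cut at about 0.9% in these data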
LXR ag = activates human LXR-beta, counter-screen for hcDAF-12 agonists; shares compounds with hcDAF12 agonist; HEK293 Gal4-LXR tk-luc reporter, luminescence, 24 h; normalized: DMSO 0%, positive control 100%; activation, % at 6.8 µM; 3,400 tested, under 10 active; AID 743027;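 active = mean percent activation of the reporter above a cutoff set as the average over tested compounds plus their standard deviation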
hcDAF12 conf = confirmation of H. contortus DAF-12 agonists; AID 743032; HEK293 hcDAF-12 lit1-tk-luc reporter, luminescence; % of Δ7-dafachronic acid response; 61% of 3,400 active; shares compounds with hcDAF12 agonist; activation, % at 6.8 µM;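 active = mean activation across triplicate tests above the threshold derived from the earlier primary screen, cut at about 5.5% in these data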
Numbers stand for hits; i = inactive; nt = no result shown.

SMILES	SMARCA2 activ	DAX1 inh-1	hgDAF12 agonist	hcDAF12 agonist	DAX1 inh-2	ssDAF12 agonist	LXR ag	hcDAF12 conf
CCc1ccccc1NC(=O)COc1ccc2c(c1)OCO2	i	i	i	i	i	i	nt	nt
COC(=O)c1ccc(C(=O)Nc2ccc(F)cc2)cc1	i	i	i	i	i	i	nt	nt
Cc1ccc(/C=C/c2nnc(-c3ccccc3)o2)cc1	i	i	i	7.3	i	1.7	i	i
CN(C)/C=C/C(=O)c1ccc(Cl)cc1	i	i	i	i	i	i	nt	nt
C#CCNC(=O)C[C@H]1C[C@@]2(C(=O)OC)C(=C[C@H](COCc3ccccc3)O[C@@H]2C)N(Cc2ccc(Cl)cc2Cl)C1=O	i	i	i	i	nt	i	nt	nt
CC(C)Cc1ccc(C(=O)NCCOc2ccccc2)o1	i	i	i	9.9	i	i	i	7.4
Cc1c(C(=O)/C=C/c2cccs2)oc2ccc(F)cc12	i	i	12.3	8.3	i	i	i	13.9
c1coc(C2Nc3ccccc3-c3nc4ccccc4n32)c1 (stereo unspecified)	i	i	i	i	i	i	nt	nt
C=CCc1cccc(CNc2nc3ccccc3n2CC)c1O	i	i	i	i	i	i	nt	nt
COc1ccc(C(=O)n2nc(C)cc2Nc2ccccc2)cc1	i	i	i	8.7	i	1.4	i	9.6
Cn1cccc1[C@]1(O)C(=O)Nc2ccc(F)cc21	i	i	i	i	nt	i	nt	nt
COc1ccccc1Cc1c(C(C)(C)C)nc2ccc(C)cn12	i	i	i	6.6	nt	i	i	i
COc1cccc(C2=Nc3cccc4cccc(c34)N2)c1	i	i	i	11	i	i	i	i
Cc1cccc(C)c1OCc1cc(C(=O)N2CC3C[C@@H]4CC2C[C@H](C3)C4)no1	i	i	i	i	i	i	nt	nt
COc1cc(OC)cc(C(=O)Oc2ccc(/C=N/Nc3nc4ccccc4s3)cc2OC)c1	i	i	i	i	i	i	nt	nt
COC(=O)C1CCN(C(=O)CN2CCC(C(=O)c3ccc(C)cc3)CC2)CC1	i	i	i	i	nt	i	nt	nt
Cc1nnc(-n2cccc2)s1	i	i	i	7.2	nt	i	i	i
O=[N+]([O-])c1ccccc1S(=O)(=O)Nc1cccc(-c2ccc(N3CCCC3)nn2)c1	i	i	i	i	i	i	nt	nt
N#Cc1c(NC(=O)c2ccccc2)sc2c1CCCCC2	i	i	13	7.0	i	1.0	i	5.9
COc1cc(F)ccc1Oc1cccc2c1S(=O)(=O)N(C1CC1)C[C@@H](COCc1ccccc1)O2	i	i	i	i	nt	i	nt	nt
Cc1[nH]n(-c2ccccc2)c(=O)c1N=Nc1ccc(Cl)cc1	i	i	i	8.6	i	i	i	i
CN=c1scc(C)n1/N=C/c1ccc(O)cc1O	i	3.6	i	7.6	i	i	i	6.6
O=C(/C=C\c1ccccc1OC(=O)c1ccccc1F)c1cc2ccccc2o1	i	i	i	7.3	5.3	i	i	5.9
Cc1ccc(C)c(NCC(=O)c2ccc(Cl)cc2)c1	i	i	12	7.1	i	i	i	i
C=CC[C@@H]1NN2C(=O)[C@@H](CCc3ccccc3)[C@@H]3c4ccccc4C=NN3[C@@H]2c2ccccc21	i	i	i	i	nt	i	nt	nt
COc1ccccc1N1CN(S(=O)(=O)c2ccc(C)cc2)c2nc3ccccc3nc21	i	i	13	9.1	i	0.9	i	i
c1ccc2nc(-c3nc4ccccc4o3)ccc2c1	i	i	i	13	i	i	i	23
C/C(CC(=O)Nc1ccccn1)=N\NC(=O)c1ccccc1O	i	i	i	10.6	i	1.0	i	9.1
COC(=O)Nc1ccc([N+](=O)[O-])cc1OC	i	i	i	i	i	i	nt	nt

Compound activity as filed in PubChem BioAssay.
